Measured values published in PubChem BioAssay (EPA / NIEHS).
Values joined by “and” are separate entries in the source; they are usually repeats but may differ in a detail not shown here. Equal values may be shown once. Inconclusive results are not listed. Where a structure was tested more than once in an assay, its records may differ in their call. Active and inactive are the calls of the source. Rule for the calls, unless noted: active = hit-call score of the fitted dose curve at least 0.9, where 1 is the maximum; inactive = score below 0.9.

Legend:
[1] = CCTE_Shafer_MEA_acute_burst_percentage_mean: CCTE's Neural Acute Assay for Percentage of Spikes in a Burst, Shafer Lab (AID 2284017);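 for AC50: curve fitted for loss of signal so potency reflects decreased burst percentage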
Outline: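 Well-level mean burst percentage from a 40-min recording after compound (0.03-40 uM) expressed as percent change from a 40-min baseline at 37C. Cultures: primary rat cortical neurons on MEA, dosed on DIV 13 or 15; fitted downward relative to DMSO.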

[2] = CCTE_Shafer_MEA_acute_burst_percentage_std: CCTE's Neural Acute Assay for Standard Deviation of Burst Percentage, Shafer Lab (AID 2284018);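 note: fitted in the negative direction so actives lower burst percentage SD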
Outline: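 Rat primary cortical neurons on 48-well MEAs, DIV 13 or 15, 37 C. 40-min baseline then 40-min recording with compound (0.03-40 uM); well-level SD of per-electrode burst spike percentage, expressed as percent change from baseline.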

[3] = CCTE_Shafer_MEA_acute_per_network_burst_spike_number_mean: CCTE's Neural Acute Assay for Average Number of Spikes in a Network Burst, Shafer Lab (AID 2284019);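 for AC50: curve fitted for loss of signal so actives reduce spikes per network burst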
Outline: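 Rat primary cortical neurons on 48-well MEA at DIV 13 or 15, 37 C; compounds 0.03-40 uM, at least three wells each. 40-min baseline then 40-min exposure recording; percent change in mean spikes per network burst.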

[4] = CCTE_Shafer_MEA_acute_per_network_burst_spike_number_std: CCTE's Neural Acute Assay for Standard Deviation of Number of Spikes in a Network Burst, Shafer Lab (AID 2284020);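 note: fitted for decrease in spike-number SD versus DMSO so actives lower it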
Outline: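 Rat primary cortical neurons on 48-well MEA (16 electrodes/well), treated DIV 13 or 15 at 0.03-40 uM, ≥3 wells per compound. 40 min recordings at 37 C before and after dosing; value is percent change in network-burst spike-number SD, negative direction vs DMSO.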

[5] = CCTE_Shafer_MEA_acute_per_network_burst_electrodes_number_mean: CCTE's Neural Acute Assay for Mean Number of Electrodes in a Network Burst, Shafer Lab (AID 2284021);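 note: curves fitted for decreases only so hits reduce electrodes per burst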
Outline: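 Readout: % change in mean electrodes active per network burst, post- vs pre-treatment, each well. Spikes detected at 8x rms noise after 300-5000 Hz band-pass; rat cortical cultures, DIV 13/15, compounds 0.03-40 uM, DMSO baseline.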

[6] = CCTE_Shafer_MEA_acute_network_burst_percentage: CCTE's Neural Acute Assay for Percentage of Network Bursts, Shafer Lab (AID 2284022);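 note: curves fitted for loss so actives lower network burst percentage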
Outline: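 Rat cortical cultures, DIV 13/15; 20 min equilibration, 40 min baseline, compound 0.03-40 uM, 40 min recording, 37 C. Spikes: 300-5000 Hz band-pass, threshold 8x rms noise. Readout: % change in network-burst spike fraction; loss direction vs DMSO.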

[7] = CCTE_Shafer_MEA_acute_cross_correlation_area: CCTE's Neural Acute Assay for Area of Cross Correlation, Shafer Lab (AID 2284024);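 note: area under pooled inter-electrode spike cross-correlation near zero lag as percent change from own baseline; curves fitted for loss of cross-correlation area so actives lower synchrony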
Outline: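 Rat cortical cultures, DIV 13/15, MEA; spikes detected at 8x rms noise (300-5000 Hz band-pass). Compound 0.03-40 uM, ≥3 wells each. Readout: % change in pooled inter-electrode cross-correlation area vs own baseline; DMSO negative control.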

[8] = CCTE_Shafer_MEA_acute_cross_correlation_HWHM: CCTE's Neural Acute Assay for Cross Correlation at Half Width at Half Maximum, Shafer Lab (AID 2284026);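 note: percent change per well from pre-dose baseline in spike cross-correlogram half width; hits are a decrease in cross-correlogram half width relative to DMSO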
Outline: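 Read-out: half width at half maximum of action-potential cross-correlogram, percent change versus pre-treatment baseline, fitted in loss direction against DMSO. Rat cortical cultures, DIV 13 or 15, dosed 0.03-40 uM, 40-min recordings at 37 C.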

[9] = molecular target: Estrogen receptor (Homo sapiens) (UniProt P03372); assay: CCTE_Deisenroth_AIME_96WELL_LUC_Active: CCTE's 96-well Estrogen Receptor Transactivation Assay with AIME metabolic competence (ERTA luciferase; metabolism positive), Deisenroth Lab (AID 2284023; active = hit-call score of the fitted dose curve at least 0.9, where 1 is the maximum)
Sequence of Estrogen receptor (Homo sapiens) (P03372 whole entry, looked up): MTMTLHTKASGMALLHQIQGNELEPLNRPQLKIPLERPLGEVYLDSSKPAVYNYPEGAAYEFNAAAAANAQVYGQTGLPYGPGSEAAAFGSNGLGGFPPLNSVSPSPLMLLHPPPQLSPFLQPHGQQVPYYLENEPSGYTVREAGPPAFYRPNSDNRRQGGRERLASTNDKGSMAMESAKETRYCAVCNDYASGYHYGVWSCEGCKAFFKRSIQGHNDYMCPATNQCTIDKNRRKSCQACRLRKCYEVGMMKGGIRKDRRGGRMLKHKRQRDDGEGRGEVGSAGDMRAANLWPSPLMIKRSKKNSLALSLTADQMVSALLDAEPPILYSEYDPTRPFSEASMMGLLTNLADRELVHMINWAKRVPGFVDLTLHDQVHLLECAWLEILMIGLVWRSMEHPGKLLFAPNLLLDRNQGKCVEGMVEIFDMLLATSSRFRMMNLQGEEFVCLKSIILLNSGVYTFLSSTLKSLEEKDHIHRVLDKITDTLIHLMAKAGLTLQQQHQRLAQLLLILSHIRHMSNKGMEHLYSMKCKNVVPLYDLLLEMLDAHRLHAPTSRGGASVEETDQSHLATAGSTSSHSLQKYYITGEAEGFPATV
Outline: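 Chemicals pre-incubated 2 h with alginate-immobilized phenobarbital/beta-naphthoflavone-induced male Sprague Dawley rat liver S9, then medium transferred to VM7Luc4E2 cells for 24 h luciferase read-out. 10-point series 0.002 - 200 uM; fitted relative to 17beta-estradiol.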

[10] = molecular target: Estrogen receptor (Homo sapiens) (UniProt P03372); assay: CCTE_Deisenroth_AIME_96WELL_LUC_Inactive: CCTE's 96-well Estrogen Receptor Transactivation Assay without AIME metabolic competence (ERTA luciferase; metabolism negative), Deisenroth Lab (AID 2284025; active = hit-call score of the fitted dose curve at least 0.9, where 1 is the maximum)
Outline: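 VM7Luc4E2 breast cells, luciferase read 24 h after dosing with medium pre-incubated 2 h on alginate-water lids (metabolism negative). 10-point series 0.002–200 uM, single technical replicate, n≥4; fit relative to 17beta-estradiol.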

Measured: AC50

CC(C)CCCCCCOC(=O)CCCCC(=O)OCCCCCCC(C)C
not listed: [9] | [10]
inactive: all other assays above

c1ccc2c(c1)ccc1ccccc12
inactive: [9]
active: [10] 133 µM

CCCCCCCCCCCCc1ccccc1S(=O)(=O)O
not listed: [9] | [10]
inactive: all other assays above

CC(C)(C)c1cc(C(C)(C)C)c(O)c(C(C)(C)C)c1
not listed: [9] | [10]
inactive: all other assays above

CC#C[C@]1(O)CC[C@H]2[C@@H]3CCC4=CC(=O)CCC4=C3[C@@H](c3ccc(N(C)C)cc3)C[C@@]21C
active: [1] 16.3 µM and 5.2 µM | [2] 4.22 µM and 6.02 µM | [4] 9.84 µM | [5] 7.54 µM | [6] 16.2 µM | [8] 20 µM and 5.43 µM
inactive: [3] | [4] | [5] | [6] | [7]

c1ccc2cc3c(ccc4ccccc43)cc2c1
active: [9] 11.8 µM | [10] 5.25 µM

CC(C)(C)c1ccc(O)c(C(C)(C)C)c1
active: [9] 26.4 µM

O=c1c(-c2ccc(O)cc2)coc2cc(O)ccc12
active: [3] 4.06 µM | [8] 24.4 µM
not listed: [9] | [10]
inactive: all other assays above

CCCCCCCCCCCCN1CCCC1=O
not listed: [9] | [10]
inactive: all other assays above

CC(=O)NC1(c2cccc(F)c2)CCN(CC[C@@]2(c3ccc(Cl)c(Cl)c3)CN(c3ccccc3)C(=O)CO2)CC1
inactive: [3] | [4] | [5]
active: [1] 8.94 µM | [2] 20 µM | [6] 8.3 µM | [7] 1.03 µM | [8] 20 µM

CCCCC[C@H](O)CC(=O)CCc1ccc(O)c(OC)c1
active: [9] 26 µM | [10] 24.9 µM

CCC(=C(c1ccc(O)cc1)c1ccc(OCCN(C)C)cc1)c1ccccc1
active: [1] 20.6 µM | [4] 23.8 µM
not listed: [9] | [10]
inactive: all other assays above

OCCC(F)(F)C(F)(F)C(F)(F)C(F)(F)C(F)(F)C(F)(F)C(F)(F)C(F)(F)F
not listed: [9] | [10]
inactive: all other assays above

c1ccc2c(c1)Cc1ccccc1-2
inactive: [9]

OC1CCC(C2CCCCC2)CC1 (centres undefined)
active: [1] 27.3 µM | [8] 30 µM
not listed: [9] | [10]
inactive: all other assays above

NC(=O)N(O)[C@@H]1C=C[C@H](Oc2cccc(Oc3ccc(F)cc3)c2)C1
active: [1] 12.9 µM | [4] 10 µM | [8] 10 µM
not listed: [9] | [10]
inactive: all other assays above

O=C(/C=C/c1ccc(O)cc1)CC(=O)/C=C/c1ccc(O)cc1
active: [9] 31.4 µM | [10] 43.2 µM

O=C(O)c1ccccc1C(c1ccc(O)cc1)c1ccc(O)cc1
active: [1] 20 µM | [3] 20 µM | [7] 20 µM
not listed: [9] | [10]
inactive: all other assays above

CC[C@H](c1ccc(O)cc1)[C@@H](CC)c1ccc(O)cc1
not listed: [9] | [10]
inactive: all other assays above

CN(C)C=O
not listed: [9] | [10]
inactive: all other assays above

CN1CCC[C@H]1c1cccnc1
active: [7] 0.7 µM
not listed: [9] | [10]
inactive: all other assays above

CCCCC(CC)COC(=O)CCCCC(=O)OCC(CC)CCCC (centres undefined)
inactive: [9] | [10]

Cc1cc(CCN2CCN(c3nsc4ccccc34)CC2)cc2c1NC(=O)CC2(C)C
active: [1] 32.1 µM | [4] 7.3 µM | [5] 32.4 µM | [8] 20 µM
inactive: [2] | [3] | [6] | [7]

CCCOc1sc(C(=O)N2CCC(c3cc(CN)ccc3F)CC2)c(C)c1Br
not listed: [9] | [10]
inactive: all other assays above

CCCCCCCCCCCCCCCS(=O)(=O)Oc1ccccc1
not listed: [9] | [10]
inactive: all other assays above

COc1cc(CCC(=O)CC(=O)CCc2ccc(O)c(OC)c2)ccc1O
inactive: [10]

CCc1ccc(CCOc2ccc(CC3SC(=O)NC3=O)cc2)nc1 (centres undefined)
not listed: [9] | [10]
inactive: all other assays above

Oc1cc2ccccc2c2ccccc12
not listed: [9] | [10]
inactive: all other assays above

CN1CCN(c2ccccc2/C=C2\SCCN(c3ccc(Cl)c(Cl)c3)C2=O)CC1
active: [1] 0.128 µM | [3] 0.207 µM | [8] 3.97 µM
not listed: [9] | [10]
inactive: all other assays above
